Assay results from PubChem BioAssay (NCI).
This is part of a sample that, as a whole, favours compounds with a hit. Of some 83,000 tested, about 20% had one in any assay.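 Plates (96-well) were seeded with cells, treated with compound at one concentration, and incubated for 48 hours before percent growth was determined.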 Unmarked numbers belong to inactive results. Active and inactive are the calls of the source. Rule for the calls: active = growth percent below 10; inactive = the rest.

Test system: HL-60(TB) leukemia
Experiment: NCI-60 one-dose screen, 48 h (100 = growth as untreated, 0 = no growth, -100 = all killed)
Settings: 10 µM unless noted

| SMILES | growth |
| --- | --- |
| c1cc(-c2ccc3c(c2)OCO3)n2nccc2n1 | 98.4% |
| Cc1cc(NC(=O)Nc2cc(Cl)ccc2C)no1 | 88.4% |
| C=CC(=O)Nc1cccc(Oc2nc(Nc3ccc(N4CCN(C)CC4)cc3)nc3ccsc23)c1 | -62% (active) |
| CC(=O)O[C@H]1Cc2c([nH]c3ccccc23)[C@@H](c2ccc(Cl)cc2)N1C(=O)CCNC(C)(C)C | 16.6% |
| O=S(=O)(NCCNc1nccc(-c2c(-c3cccc(O)c3)nc3sccn23)n1)c1ccc(F)cc1 | 86.5% |
| CC(C)(C#N)c1cc(C(=O)Nc2cc(Nc3ncccc3-c3ncnc4nc[nH]c34)ccc2F)cc(C(F)(F)F)c1 | 35.3% |
| CN(C)CCN1C(=O)c2ccc3c4c(ccc(c24)C1=O)C(=O)N(CCN=C=S)C3=O | -51.1% (active) |
| CCOC(=O)c1cc2c(n1Cc1cc(OC)cc(OC)c1Br)-c1nc(NC(C)=O)sc1CCC2 | 43.1% |
| COc1cc(OC)c2sc(-c3ccc(-n4cncc4-c4ccc(OC)c(N)c4)cc3)nc2c1 | 58.4% |
| C=C(Cl)COC(=O)C(C)(C)O | 103% |
| Cn1ccnc1C(=O)/C=C/c1ccc(CC(=O)Nc2ccc(Br)cc2)cc1 | 0.748% (active) |
| COc1ccc(-c2cc(C(=O)N3N=C(c4ccc(N)cc4)CC3c3ccc(Cl)cc3)c3cc(OC)ccc3n2)cc1 (configuration not stated) | 4.62% (active) |
| C=C(OC(C)=O)c1ccccc1 | 72.9% |
| CCN=c1sc2c(n1NC(=O)c1cc3ccc1CCc1ccc(cc1)CC3)C(=O)c1ccccc1C2=O | -18.3% (active) |
| CSC1SCC2C(=O)N(C)C(C(C)C)C(=O)OCC(NC(=O)c3cnc4ccccc4n3)C(=O)NC(C)C(=O)N(C)C1C(=O)N(C)C(C(C)C)C(=O)OCC(NC(=O)c1cnc3ccccc3n1)C(=O)NC(C)C(=O)N2C (configuration not stated) | -51.1% (active) |
| CCN1C(=O)N(CC)C2C1NC(=O)N2/N=C/C=C/c1ccccc1 (configuration not stated) | 0.782% (active) |
| CCCCSc1ncnc2c1ncn2C1CCCCO1 (configuration not stated) | 90.4% |
